Whole data set: some 33,000 sequences, median “E-score (-0.5 to 0.5)” near -0.013, cut for the highest 2% near 0.3. For the sample, the highest values were picked, then their nearest neighbours and some sequences at random.
target: T1, Msn1 (UniProt P22148); experiment: PBM E-score (8-mer binding enrichment) (E-score (-0.5 to 0.5)); higher = stronger / more preferred TF binding; settings: protein concentration: 200 nM; construct: GST-full length
T1 sequence: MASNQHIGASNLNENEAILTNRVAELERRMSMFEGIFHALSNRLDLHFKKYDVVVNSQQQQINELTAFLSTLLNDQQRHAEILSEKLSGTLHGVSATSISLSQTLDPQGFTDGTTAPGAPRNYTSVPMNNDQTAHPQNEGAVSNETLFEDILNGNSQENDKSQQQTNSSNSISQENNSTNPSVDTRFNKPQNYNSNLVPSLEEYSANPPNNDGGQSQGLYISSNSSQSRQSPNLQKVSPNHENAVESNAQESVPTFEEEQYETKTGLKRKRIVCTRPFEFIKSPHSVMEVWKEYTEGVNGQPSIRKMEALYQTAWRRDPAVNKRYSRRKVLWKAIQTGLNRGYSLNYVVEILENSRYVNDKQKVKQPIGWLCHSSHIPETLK
Procedure, shortened: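 GST-tagged yeast TFs (full-length or DNA-binding domain) were made by PURExpress in vitro transcription/translation and applied at about 100-200 nM to universal all-10-mer Agilent arrays. The arrays were made double-stranded by primer extension, on fresh or once-stripped slides. Bound protein was detected with fluorescent anti-GST, and scans were normalised with masliner. Each ungapped eight-base word, pooled with its reverse complement, received an E-score (modified Wilcoxon-Mann-Whitney statistic) from the Universal PBM Analysis Suite.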

Row | Sequence | PBM E-score
1 | CTTGTACC | 0.286
2 | GACAAAGC | 0.393
3 | GTACATTA | 0.278
4 | AACAAAAC | 0.199
5 | GCCGACAA | 0.117
6 | CTATTCTC | -0.0396
7 | CTTGTTCA | -0.0388
8 | AGTTATTA | 0.0736
9 | AACAAACA | 0.133
10 | CATTCTAG | -0.0107
11 | GCCTGACC | -0.234
12 | GATGGAAA | -0.126
13 | CTGGGGTC | -0.217
14 | GGACCGGA | 0.113
15 | CAGCCTAC | -0.125
16 | ACATGTAG | 0.244
17 | GCAACCGC | 0.0753
18 | GACATCTA | 0.404
19 | ACAGACAA | 0.44
20 | AAAACAAT | 0.127
21 | CCACAAGC | -0.0513
22 | CTCACCCA | -0.0776
23 | ACGCTAAT | -0.223
24 | GAAACGAA | 0.115
25 | TAGGACCA | 0.202

Row | Sequence | PBM E-score
26 | AAGCATTA | -0.0789
27 | CATGTGTC | 0.298
28 | CGACATTC | 0.332
29 | GTCCTAAA | 0.365
30 | AGTACATC | 0.131
31 | CGGTGTCC | 0.304
32 | GTATGGAA | -0.0401
33 | ACCGATAG | 0.0834
34 | ACATGTCC | 0.48
35 | ATATCTGA | 0.112
36 | CAGCTAGC | -0.19
37 | CTGTCTGA | 0.0827
38 | TGACATAA | 0.364
39 | AGGCAACA | -0.161
40 | CGACATTA | 0.386
41 | ACTGAAGA | 0.147
42 | TGCTGACA | 0.125
43 | ATGCAGTC | -0.186
44 | CGCTAACC | -0.084
45 | ATACATGA | 0.073
46 | AAATTTAA | 0.238
47 | GACTCATC | -0.0489
48 | CCTTTGCC | -0.104
49 | GGAACGAA | 0.0279
50 | ACACTTGG | -0.0164

Row | Sequence | PBM E-score
51 | CATAAAAA | 0.181
52 | CGAGGTAG | -0.251
53 | CGGGGCCA | -0.157
54 | GAGTCATC | -0.114
55 | GAACAATA | 0.144
56 | AACGCTAA | -0.0499
57 | ATGCCTGC | -0.145
58 | ACTGTTAC | -0.0545
59 | GATGTCAC | 0.26
60 | AGACATTC | 0.445
61 | CGTACAAG | 0.0872
62 | CACGCTTA | 0.0573
63 | GATGGACA | 0.443
64 | ACAAATTC | 0.306
65 | AGAGGACA | 0.353
66 | GACATGGC | 0.276
67 | TCCGAGAA | 0.346
68 | GACAAGAA | 0.374
69 | ATACCTAG | -0.0479
70 | CCACACGA | 0.00165
71 | AGACATCT | 0.29
72 | ATATTCCA | 0.212
73 | CAAGGGCG | -0.191
74 | CCTCCGGA | 0.102
75 | ACTTGTCG | 0.297

Row | Sequence | PBM E-score
76 | AGTACAAG | 0.251
77 | CATGTCCG | 0.436
78 | AAGTGCGC | -0.108
79 | GGACATGA | 0.467
80 | CAACGTTG | 0.128
81 | AACCATGT | 0.0974
82 | GTCCCACA | 0.319
83 | ATGACAGC | 0.149
84 | CTGACAAA | 0.37
85 | ATATTCCC | 0.0634
86 | ATGCCAAC | 0.0264
87 | TTACAAAA | 0.12
88 | ACCAACAG | -0.127
89 | AAGTACAG | 0.0535
90 | AGAGGACC | -0.208
91 | CACATGAA | 0.0613
92 | GCCACACA | -0.0564
93 | AACGAGCT | -0.0712
94 | GATTTGCA | 0.0983
95 | AGGAAATC | 0.0408
96 | AACATGTT | -0.0343
97 | GGACATAC | 0.48
98 | ACAACCCA | 0.0013
99 | ACTGAGCT | -0.0939
100 | GACATTGA | 0.386

Row | Sequence | PBM E-score
101 | GTATGACA | 0.294
102 | AAACAGTA | -0.0344
103 | ACCGCGTG | -0.118
104 | ATTTAATA | 0.336
105 | CACAAAGC | 0.161
106 | ACAAACGG | 0.298
107 | GTCTTGGA | 0.0469
108 | CGTCTCAA | 0.00785
109 | CATACAGG | -0.0332
110 | GACAAGTA | 0.369
111 | TACAGCAA | 0.00838
112 | GACAATCC | 0.355
113 | CACTGGGA | 0.131
114 | TATATGCA | 0.102
115 | ACCAGTCA | -0.0816
116 | CCATATTC | -0.0353
117 | GGTGTCTA | 0.0447
118 | ATATCTGG | 0.045
119 | AGACAGAA | 0.00949
120 | ATTTCGCA | 0.201
121 | TCAACGGA | -0.0103
122 | CAGTTTAC | -0.0477
123 | GTGACGAA | -0.0509
124 | AGGTCCTC | -0.119
125 | CATGTCGG | 0.224

Row | Sequence | PBM E-score
126 | CGATAAAG | 0.119
127 | AGCAAAAT | 0.174
128 | ACGACACT | 0.123
129 | GGACTCAC | -0.116
130 | CTCTTGTA | 0.035
131 | GGTGGAGA | -0.396
132 | AAAGATAA | 0.14
133 | GTCAGACA | 0.323
134 | ATTGTACA | 0.242
135 | GAAGTCCC | -0.0665
136 | CGAATCGA | 0.213
137 | TTGCCAAA | -0.0227
138 | GCTTTCGA | -0.175
139 | CTTTTGAC | 0.0513
140 | CCTCTCAG | -0.339
141 | AGAAGCGG | -0.101
142 | ATTGAGAG | -0.0651
143 | ACGTGAAA | 0.119
144 | CCATGAAG | 0.0685
145 | CGTTTCAG | 0.176
146 | AATGTCTG | 0.436
147 | AATTAATA | 0.352
148 | CTACGACA | 0.311
149 | TAGCAGGA | 0.0461
150 | AAGTGTCT | 0.257

Row | Sequence | PBM E-score
151 | GCGCTATA | -0.036
152 | GATGGTCA | -0.0299
153 | ATTTCCCG | 0.188
154 | ACAAAAAC | 0.319
155 | CACGGACA | 0.455
156 | CACTACCG | -0.181
157 | ATTACTGG | -0.119
158 | CATGGACC | -0.0789
159 | AAGACATA | 0.382
160 | AGGTCTCG | -0.156
161 | CAGTGTCG | 0.0205
162 | CGGCTTAC | 0.051
163 | GATTCACC | -0.145
164 | GCGCAGAA | 0.0474
165 | CCAGCATC | -0.148
166 | CGCAAAGC | 0.0415
167 | CCTGTTGA | -0.00042
168 | CAGGGACG | 0.165
169 | GCTCAAGA | -0.102
170 | ATATTTTC | 0.226
171 | GCTATGAA | -0.00947
172 | CACATGAC | -0.0252
173 | GCGGAGCC | -0.139
174 | ACGAATCA | 0.13
175 | CGATGCAC | -0.295

Row | Sequence | PBM E-score
176 | GCACAAGA | -0.0415
177 | CTCGGACC | 0.165
178 | ACTAAAAC | 0.14
179 | GAATGTAA | -0.0699
180 | AGACAATC | 0.359
181 | CACAAATC | 0.0687
182 | GAATTGTC | 0.392
183 | ACAGGTGG | -0.0714
184 | AGTACATA | 0.221
185 | GTCAGGAA | 0.0369
186 | AACCCGTT | -0.0539
187 | TCTGTCCA | 0.363
188 | CGGTAGTC | -0.00298
189 | AGTAACGC | -0.119
190 | AGACATCC | 0.328
191 | CGTTCGCC | -0.0525
192 | AGAATGTA | 0.167
193 | GGAAAGAC | -0.0443
194 | CCATGGAG | -0.119
195 | TCTTTCCA | -0.0394
196 | ATCCCTGC | -0.24
197 | ACAGACGA | 0.153
198 | GTACAATA | 0.332
199 | CATGACAG | 0.13
200 | AACGACAG | -0.0454

Row | Sequence | PBM E-score
201 | AACAGACA | 0.295
202 | CTTTGTAC | 0.322
203 | CATGGTCA | 0.117
204 | GATGTCTA | 0.239
205 | CAAGACAC | 0.183
206 | CCGACTGC | -0.00611
207 | CTCGATGA | -0.0098
208 | ACTCGAGT | 0.14
209 | CTAGGACA | 0.489
210 | ATCCTAAA | -0.0285
211 | AATACATG | 0.0057
212 | CACCAGAC | 0.00954
213 | GCAGAGCC | -0.149
214 | GACAAATC | 0.473
215 | ACAGACAC | 0.288
216 | AAAAGTCA | 0.194
217 | GCTGCGTA | -0.124
218 | AACATGAT | 0.173
219 | CGGGGACG | -0.152
